Assay results published in PubChem BioAssay (NCATS).
“And” between values parts separate entries of the source, which are not always exact repeats. Identical values can stand only once. Records with an inconclusive call do not appear. The source made the active and inactive calls. Unless noted, the call rests on the fitted dose curve; in most records, active means well fitted curve in the direction sought with a large enough effect; inconclusive means small, poorly fitted or top-dose-only effect, or another doubt; inactive means no such curve, though single readings can be large; an effect the other way counts as inactive or inconclusive.

How the values were obtained:
[1] = Cellular Toxicity (caspase-3) N2a (AID 665);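 further: compound exposure lasted 16 h at 37 °C before readout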
Procedure, shortened: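 Mouse N2a neuroblastoma cells (1500/well) were treated with compounds for 16 h at 37 °C, then caspase-3/7 activity was read by Caspase-Glo luminescence after 1 h at room temperature. Data were normalized to DMSO and 10 uM staurosporine; AC50 from Hill fits.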

[2] = Cellular Toxicity (caspase-3) NIH 3T3 (AID 666);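 further: caspase signal read after 16 h compound exposure; 0% = DMSO basal and 100% = 100 µM tamoxifen stimulation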
Procedure, shortened: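 Mouse NIH 3T3 fibroblasts (1000 cells/well) were treated with compound for 16 hr at 37°C in complete medium; caspase-3/7 activity was read by Caspase-Glo luminescence. Normalized to DMSO and 100 uM tamoxifen; AC50 from Hill fits.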

[3] = Cellular Toxicity (caspase-3) Renal Proximal Tubule (AID 667);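 further: cells exposed to compound for 16 hours at 37 °C before detection; 0% = DMSO basal and 100% = 10 µM staurosporine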
Procedure, shortened: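 Caspase 3/7 activation measured by luminescent aminoluciferin release in primary rat proximal tubule cells after 16 hr compound exposure at 37 °C. AC50 from Hill-fitted concentration-response, scaled between DMSO and 10 uM staurosporine.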

[4] = Confirmation and Secondary Assay for Modulators of Hemoglobin Beta Chain Splicing at IVS2 654 locus (AID 910);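 further: HeLa cells stably carrying EGFP split by mutant beta-globin IVS2-654 intron; per-well total GFP intensity by laser scanning cytometry after 2-day treatment; % of control where 0% means no effect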
Procedure, shortened: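 Readout: per-well total peak green fluorescence (488 nm ex, 500–520 nm em) from objects 5–250 µm, reflecting correct splicing of an EGFP-654 reporter. Compounds were applied for 2 days at 37 °C to overnight-plated HeLa EGFP-654 cells; controls were DMSO and 500 nM IVS2-654 PNA.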

[5] = Confirmation and Secondary Assay for Modulators of Hemoglobin Beta Chain Splicing at IVS2 705 locus (AID 930);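 further: HeLa cells stably expressing the EGFP-705 splicing reporter; GFP fluorescence per well restored by corrected splicing of the IVS2-705 intron in EGFP; series mostly up to about 46 µM; % of control where 0% means no effect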
Procedure, shortened: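 HeLa IVS2-705 EGFP reporter cells, 500/well, compound 2 d at 37C; correct splicing yields fluorescent EGFP. Control: 500 nM antisense PNA. Read-out: total peak GFP intensity.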

[6] = MultiTox-Fluor Cytotoxicity Assay - LYMP1-001 - Dead Cells (AID 946);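 further: 0% = DMSO and 100% = tetraoctylammonium bromide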
Procedure, shortened: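 Seed 2500 LYMP1-001 cells/well, incubate 5 hr at 37 C; add compound, 16 hr at 37 C; add MultiTox-Fluor reagent, 60 min RT; read dead-cell fluorescence Ex/Em=485/520. Normalize to DMSO and 15 uM tetraoctylammonium bromide.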

[7] = MultiTox-Fluor Cytotoxicity Assay - LYMP1-001 - Live Cells (AID 947);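 further: 0% = DMSO only and full inhibition = tetraoctylammonium bromide control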
[8] = biological target: Cytochrome P450 3A4 (Homo sapiens) (UniProt P08684); experiment: qHTS Assay for Inhibitors and Substrates of Cytochrome P450 3A4 (AID 884); further: nearly all actives have a fitted effect of over 50% in size; further: potency means the concentration at half of the fitted maximal effect
Cytochrome P450 3A4 (Homo sapiens), sequence (P08684 whole entry, looked up): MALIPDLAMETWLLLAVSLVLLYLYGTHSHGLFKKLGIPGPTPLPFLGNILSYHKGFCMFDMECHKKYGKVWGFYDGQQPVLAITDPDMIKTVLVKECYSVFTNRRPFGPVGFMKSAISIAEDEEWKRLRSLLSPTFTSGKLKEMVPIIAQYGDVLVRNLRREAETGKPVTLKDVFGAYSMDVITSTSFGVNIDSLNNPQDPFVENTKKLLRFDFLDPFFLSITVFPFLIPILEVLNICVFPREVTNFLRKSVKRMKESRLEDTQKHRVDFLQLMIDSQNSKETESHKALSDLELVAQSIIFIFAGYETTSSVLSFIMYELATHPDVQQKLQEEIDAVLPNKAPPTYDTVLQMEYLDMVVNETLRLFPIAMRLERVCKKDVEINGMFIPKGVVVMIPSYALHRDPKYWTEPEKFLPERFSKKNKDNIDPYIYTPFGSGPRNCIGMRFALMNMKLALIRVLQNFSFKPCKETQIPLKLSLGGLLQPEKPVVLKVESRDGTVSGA
Procedure, shortened: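 20 nM human CYP3A4 with 25 uM Luciferin-PPXE (at KM) in 200 mM KPO4, preincubated 10 min with compound; NADPH regeneration started a 60 min RT reaction. Luciferin detected by luminescence, normalized to 57 uM ketoconazole as full inhibition.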

[9] = biological target: Cytochrome P450 2C19 (Homo sapiens) (UniProt P33261); experiment: qHTS Assay for Inhibitors and Substrates of Cytochrome P450 2C19 (AID 899); further: nearly all actives have a fitted effect of over 60% in size; further: potency means the concentration at half of the fitted maximal effect
Cytochrome P450 2C19 (Homo sapiens), sequence (P33261 whole entry, looked up): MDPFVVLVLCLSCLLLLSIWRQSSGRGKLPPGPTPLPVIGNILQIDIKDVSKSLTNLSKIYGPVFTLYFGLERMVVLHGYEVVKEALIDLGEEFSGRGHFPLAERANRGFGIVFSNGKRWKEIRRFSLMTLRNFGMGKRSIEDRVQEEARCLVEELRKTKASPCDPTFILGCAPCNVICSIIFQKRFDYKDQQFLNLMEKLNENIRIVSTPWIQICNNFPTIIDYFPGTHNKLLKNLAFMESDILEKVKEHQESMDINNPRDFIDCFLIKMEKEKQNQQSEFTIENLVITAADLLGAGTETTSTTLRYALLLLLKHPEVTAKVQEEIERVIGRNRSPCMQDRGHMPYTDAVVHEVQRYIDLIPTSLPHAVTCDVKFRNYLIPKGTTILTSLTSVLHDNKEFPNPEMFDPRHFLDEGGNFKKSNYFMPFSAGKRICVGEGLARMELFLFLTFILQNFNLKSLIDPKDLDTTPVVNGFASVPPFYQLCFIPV
Procedure, shortened: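 5nM enzyme + 10uM Luciferin-H EGE (=KM), 50mM KPO4; cpd pin-transferred, 10 min 37C; NADPH regen, 60 min 37C; stopped w/ luciferin detection reagent, 20 min; luminescence. Normalized to 57uM ketoconazole (AC100).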

[10] = biological target: Cytochrome P450 2C9 (Homo sapiens) (UniProt P11712); experiment: qHTS Assay for Inhibitors and Substrates of Cytochrome P450 2C9 (AID 883); further: nearly all actives have a fitted effect of over 60% in size; further: potency means the concentration at half of the fitted maximal effect
Cytochrome P450 2C9 (Homo sapiens), sequence (P11712 whole entry, looked up): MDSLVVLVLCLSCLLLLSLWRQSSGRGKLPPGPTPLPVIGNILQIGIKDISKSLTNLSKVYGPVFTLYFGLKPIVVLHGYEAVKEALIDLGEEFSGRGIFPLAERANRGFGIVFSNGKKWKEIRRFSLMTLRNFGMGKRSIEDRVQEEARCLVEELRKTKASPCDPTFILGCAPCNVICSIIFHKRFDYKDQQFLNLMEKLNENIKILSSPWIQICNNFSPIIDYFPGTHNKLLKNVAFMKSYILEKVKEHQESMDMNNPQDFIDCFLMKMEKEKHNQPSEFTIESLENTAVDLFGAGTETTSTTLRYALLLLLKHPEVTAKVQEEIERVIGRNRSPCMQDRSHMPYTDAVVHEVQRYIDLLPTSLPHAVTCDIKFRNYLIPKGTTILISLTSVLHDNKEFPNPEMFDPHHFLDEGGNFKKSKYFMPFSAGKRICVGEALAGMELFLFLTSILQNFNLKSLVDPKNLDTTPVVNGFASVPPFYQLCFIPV
Procedure, shortened: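 Inhibition of CYP2C9 is scored as loss of luminescence, with 57uM sulphaphenazole defining 100% inhibition. Substrate Luciferin-H is used at 100uM, equal to its KM; enzyme at 10nM in 25mM KPO4, 60 min at 37C with NADPH regeneration.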

[11] = biological target: Guanine nucleotide-binding protein G(i) subunit alpha-1 (Homo sapiens) (UniProt P63096); experiment: qHTS Assay for Inhibitors of RGS12 GoLoco Motif Activity (Green Fluorophore) (AID 879);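 further: 0% = labeled peptide with Gαi1 and full inhibition = labeled peptide alone without protein; negative values mean loss of peptide binding seen as reduced polarization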
Guanine nucleotide-binding protein G(i) subunit alpha-1 (Homo sapiens), sequence (P63096 whole entry, looked up): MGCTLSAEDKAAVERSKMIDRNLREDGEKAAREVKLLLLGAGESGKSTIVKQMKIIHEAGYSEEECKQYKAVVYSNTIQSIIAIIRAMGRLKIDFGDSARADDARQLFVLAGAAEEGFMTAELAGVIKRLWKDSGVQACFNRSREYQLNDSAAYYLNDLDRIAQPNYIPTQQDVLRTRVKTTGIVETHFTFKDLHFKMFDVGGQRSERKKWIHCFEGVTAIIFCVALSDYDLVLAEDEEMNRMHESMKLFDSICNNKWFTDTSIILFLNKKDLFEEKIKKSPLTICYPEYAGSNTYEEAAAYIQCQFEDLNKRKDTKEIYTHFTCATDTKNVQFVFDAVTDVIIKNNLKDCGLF
Procedure, shortened: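 Fluorescence polarization assay: 50 nM Gαi1 with 10 nM FITC-labeled RGS12 GoLoco peptide in 10 mM Tris pH 7.5, 150 mM NaCl, 0.1 mM GDP, 0.05% NP40, 10 min at room temperature with compound.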

[12] = biological target: Cytochrome P450 3A4 (Homo sapiens) (UniProt P08684); experiment: qHTS Assay for Activators of Cytochrome P450 3A4 (AID 885); further: nearly all actives have a fitted effect of over 65% in size
Procedure, shortened: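 Steps: enzyme/substrate mix dispensed; compound added, 10 min RT; NADPH regeneration solution added, 60 min RT; luciferin detection buffer stops reaction; 20 min later luminescence measured.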

[13] = qHTS Assay for Identification of Small Molecule Agonists for Thrombopoietin (TPO) Signaling Pathway (AID 917); further: potency means the concentration at half of the fitted maximal effect
Procedure, shortened: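 Reporter: GpIIb promoter–luciferase in murine Ba/F3 expressing human TPO receptor. Pre-starved of IL-3 overnight; compounds with 26 pM TPO, 24 hrs, 37 C/5% CO2; luminescence read.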

[14] = biological target: Muscarinic acetylcholine receptor M1 (Rattus norvegicus) (UniProt P08482); experiment: qHTS Assay for Antagonists of Acetylcholine Muscarinic M1 Receptor: Measurement of IP-One Response (AID 944); further: nearly all actives have a fitted effect of over 75% in size
Muscarinic acetylcholine receptor M1 (Rattus norvegicus), sequence (P08482 whole entry, looked up): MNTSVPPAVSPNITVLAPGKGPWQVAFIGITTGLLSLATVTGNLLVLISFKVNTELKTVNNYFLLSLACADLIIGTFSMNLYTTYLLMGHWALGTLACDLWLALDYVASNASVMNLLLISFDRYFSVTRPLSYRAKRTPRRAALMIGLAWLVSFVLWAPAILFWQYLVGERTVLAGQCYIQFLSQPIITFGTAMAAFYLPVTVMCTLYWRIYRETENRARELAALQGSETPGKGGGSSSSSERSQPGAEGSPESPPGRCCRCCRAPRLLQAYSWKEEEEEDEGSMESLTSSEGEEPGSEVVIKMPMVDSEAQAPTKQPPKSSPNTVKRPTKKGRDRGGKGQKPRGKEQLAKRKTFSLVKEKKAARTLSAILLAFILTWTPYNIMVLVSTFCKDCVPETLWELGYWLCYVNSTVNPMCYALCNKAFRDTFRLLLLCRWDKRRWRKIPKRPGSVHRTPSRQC
Procedure, shortened: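 CHO cells expressing rat M1 receptor, recovered overnight, were pre-incubated 10 min with compound, then stimulated 30 min with carbachol at EC80 (200 nM) in LiCl-containing buffer, pH 7.4. IP1 accumulation was read by HTRF (620/665 nm).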

[15] = qHTS Assay for Identification of Small Molecule Antagonists for NFkB Signaling Pathway (AID 895; active means well fitted inhibition curve with a large enough effect in the signal ratio, with a control signal flat, not every such curve was filed as active; the % refers to the signal ratio; further: potency means the concentration at half of the fitted maximal effect)
Procedure, shortened: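 Beta-lactamase reporter read-out (460 and 530 nm emission ratio, 405 nm excitation, 2 hrs substrate loading RT) after 5 hr stimulation with 10 pM TNF alpha in compound-treated NFkB-bla ME-180 cells in low-serum medium.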

[16] = qHTS Assay for Identification of Small Molecule Antagonists for Thrombopoietin (TPO) Signaling Pathway (AID 918); conditions: TPO-dependent cell signaling reporter, antagonist mode; further: potency means the concentration at half of the fitted maximal effect; nearly all actives have a fitted effect of over 60% in size
Procedure, shortened: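 Murine Ba/F3 cells stably expressing human TPO receptor and a Glycoprotein IIb promoter–luciferase reporter were IL-3-starved overnight, treated with compounds plus TPO (26 pM final, its EC50) for 24 hrs at 37 C, then read by luminescence.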

[17] = biological target: Muscarinic acetylcholine receptor M1 (Rattus norvegicus) (UniProt P08482); experiment: qHTS Assay for Antagonists of Acetylcholine Muscarinic M1 Receptor: Kinetic Measurement of Intracellular Calcium Response (AID 943);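 further: Fluo-4 calcium signal as peak divided by basal fluorescence over 4 min; series mostly up to about 35 µM; nearly all actives have a fitted effect of over 75% in size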
Procedure, shortened: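 CHO cells stably expressing rat M1 were loaded with no-wash Fluo-4 dye for 1 h at 37C, pre-incubated 10 min with compound, then challenged with EC80 carbachol (100 nM final); kinetic calcium read 4 min, peak/basal ratio.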

[18] = biological target: Cytochrome P450 2D6 (Homo sapiens) (UniProt P10635); experiment: qHTS Assay for Inhibitors and Substrates of Cytochrome P450 2D6 (AID 891); further: nearly all actives have a fitted effect of over 60% in size; further: potency means the concentration at half of the fitted maximal effect
Cytochrome P450 2D6 (Homo sapiens), sequence (P10635 whole entry, looked up): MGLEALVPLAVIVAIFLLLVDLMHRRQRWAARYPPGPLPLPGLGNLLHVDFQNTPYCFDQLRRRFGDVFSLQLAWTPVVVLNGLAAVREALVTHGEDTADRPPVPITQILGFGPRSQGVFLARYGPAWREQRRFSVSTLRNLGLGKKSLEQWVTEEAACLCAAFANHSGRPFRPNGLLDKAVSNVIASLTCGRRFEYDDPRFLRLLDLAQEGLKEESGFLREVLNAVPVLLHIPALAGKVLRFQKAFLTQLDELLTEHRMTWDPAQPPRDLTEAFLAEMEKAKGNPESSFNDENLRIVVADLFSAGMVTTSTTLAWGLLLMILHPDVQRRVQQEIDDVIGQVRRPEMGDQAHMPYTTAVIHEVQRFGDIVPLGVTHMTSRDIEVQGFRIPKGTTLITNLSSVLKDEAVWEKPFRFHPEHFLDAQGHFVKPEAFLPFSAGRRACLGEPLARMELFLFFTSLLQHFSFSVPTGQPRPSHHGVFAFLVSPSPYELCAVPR
Procedure, shortened: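 Human CYP2D6 (5 nM) with 30 uM Luciferin-ME EGE (at Km) in 100 mM KPO4, compound preincubated 10 min, then NADPH regeneration system for 60 min at room temperature. Luciferin read by luminescence; normalized to 1.43 uM quinidine.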

[19] = qHTS Assay for Identification of Small Molecule Agonists for Hypoxia Response Element Signaling Pathway (AID 914; active means well fitted activation curve with a large enough effect in the signal ratio, with a control signal flat, not every such curve was filed as active; the % refers to the signal ratio; further: % of control where 0% means no effect); conditions: ME-180 (cervical carcinoma) HRE-bla reporter, beta-lactamase ratio, CoCl2, 17 h; active compounds read high
Procedure, shortened: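 HRE-bla ME-180 assay for agonist-like enhancement of an EC50 CoCl2 stimulus: 17 h at 37 degrees Celsius, CCF4 for 2.5 h, ratiometric 460/530 nm signal converted to %Activity and fitted to AC50.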

Nc1ccc(S(N)(=O)=O)cc1
inactive: outcome [1] | outcome [2] | outcome [3] | Potency [4] | Potency [5] | Potency [6] | Potency [7]

CCCc1cc(=O)[nH]c(=S)[nH]1
inactive: outcome [1] | outcome [2] | outcome [3] | Potency [8] | Potency [9] | Potency [4] | Potency [5] | Potency [6] | Potency [7]

CCc1nc(N)nc(N)c1-c1ccc(Cl)cc1
inactive: outcome [1] | outcome [2] | outcome [3] | outcome [10] | outcome [9] | Potency [4] | Potency [5] | Potency [6] | Potency [7]

Cc1c(OCC(F)(F)F)ccnc1CS(=O)c1nc2ccccc2[nH]1 (stereo not given)
inactive: outcome [11] | outcome [12] | Potency [4] | Potency [13] | Potency [5] | Potency [14]
active: Potency [9] 1.26 µM

CCCCC(CC)COC(=O)C(C#N)=C(c1ccccc1)c1ccccc1 (stereo not given)
inactive: outcome [1] | outcome [2] | outcome [3] | Potency [8] | Potency [6] | Potency [7]

NCCCCNCCCN
active: Potency [16] 6.31 µM
inactive: outcome [11] | Potency [8] | Potency [15] | Potency [4] | Potency [5] | Potency [17]

O=c1c(O)c(-c2cc(O)c(O)c(O)c2)oc2cc(O)cc(O)c12
inactive: outcome [11] | outcome [12] | Potency [18] | Potency [17] | Potency [14]
active: Potency [16] 10 µM

c1ccc2[nH]c(-c3cscn3)nc2c1
inactive: outcome [1] | outcome [3] | Potency [4] | activation [19] -2.82% | Potency [5] | Potency [6] | Potency [7]

CC(=O)Nc1ccc(O)cc1
inactive: outcome [1] | outcome [2] | outcome [3] | outcome [10] | outcome [18] | outcome [9] | Potency [6] | Potency [7]

Oc1ccc(-c2nc(-c3ccc(F)cc3)c(-c3ccncc3)[nH]2)cc1
inactive: outcome [11] | Potency [17] | Potency [14]
active: Potency [10] 7.94 µM | Potency [18] 12.6 µM and 5.01 µM | Potency [9] 0.794 µM

NC(=NCc1ccccc1)NC(=O)c1nc(Cl)c(N)nc1N
inactive: outcome [11] | Potency [8] | Potency [4] | Potency [5]
active: Potency [18] 5.01 µM | Potency [13] 12.6 µM

NS(=O)(=O)c1cc(C(=O)O)c(NCc2ccco2)cc1Cl
inactive: outcome [1] | outcome [2] | outcome [3] | Potency [4] | activation [19] -15.7% | Potency [5] | Potency [6] | Potency [7]

O=C(O)c1cccnc1Nc1cccc(C(F)(F)F)c1
inactive: outcome [11] | outcome [12] | Potency [18] | Potency [9] | Potency [4] | Potency [13] | Potency [5]

O=C(CCc1ccc(O)cc1)c1c(O)cc(O)cc1O
active: Potency [10] 2.51 µM | Potency [8] 2 µM and 15.8 µM | Potency [9] 3.98 µM
inactive: outcome [11] | outcome [12] | Potency [4] | Potency [13] | Potency [5] | Potency [17] | Potency [14]

CS(=O)(=O)OCCCCOS(C)(=O)=O
inactive: outcome [1] | outcome [2] | outcome [3] | Potency [8] | Potency [4] | Potency [5] | Potency [6] | Potency [7]

CCN(CC)C(=S)SSC(=S)N(CC)CC
inactive: outcome [11] | outcome [12] | Potency [4] | Potency [5] | Potency [14]
active: Potency [10] 2.51 µM and 398 nM | Potency [15] 7.08 µM | Potency [16] 0.398 µM

Cc1ccc(C)c(OCCCC(C)(C)C(=O)O)c1
inactive: outcome [1] | outcome [2] | outcome [3] | Potency [8] | Potency [4] | Potency [5] | Potency [6] | Potency [7]
active: Potency [10] 6.31 µM

NNc1nncc2ccccc12
active: Potency [13] 0.0398 µM
inactive: outcome [11] | outcome [12] | Potency [15] | Potency [4] | Potency [5]

O=c1c(O)c(-c2ccc(O)cc2O)oc2cc(O)cc(O)c12
active: Potency [10] 10 µM
inactive: outcome [11] | Potency [18] | Potency [9] | Potency [4] | Potency [5] | Potency [14]

C[C@H](Cc1ccc(O)c(O)c1)[C@@H](C)Cc1ccc(O)c(O)c1
active: Potency [10] 1.58 µM | Potency [18] 25.1 µM | Potency [15] 7.94 µM | Potency [9] 6.31 µM | Potency [16] 5.01 µM
inactive: outcome [11] | Potency [8] | Potency [14]
